Source: PubChem BioAssay (National Center for Advancing Translational Sciences (NCATS))
TR SRC2 fluor cs – Texas Red fluorescence interference in TRb-SRC2 counter-screen; TRb/SRC2 Texas Red total fluorescence interference; Potency, µM (titrated, usually from 106 µM), for the others: at the top dose fluorescence change, negative = quenching; 280,000 tested, 0.29% active; active = well fitted curve in either direction with a large enough effect; inconclusive = small, poorly fitted or top-dose-only effect
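Human TRβ ligand-binding domain (0.6 uM) and Texas Red SRC2 peptide (20 nM) in Tris buffer with 1 uM T3 and 5% DMSO were incubated with pinned compound for 5 hr at ambient temperature. Total fluorescence was computed as S + 2P (555/632 nm).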
Tau fluor counter – counter-screen for tau fibril formation inhibitors; tau K18 P301L Alexa594 fluorescence, heparin fibrillization; Potency, µM (titrated, usually from 57.7 µM), inactives show at the highest dose activity change, negative = decrease; 280,000 tested, 0.93% active; AID 1463; note: nearly all actives have a fitted effect of over 55% in size
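Human K18 P301L tau (15 uM unlabeled plus 0.24 uM Alexa 594-labeled, final) in 100 mM sodium acetate pH 7 was mixed with compound and 20 uM heparin and incubated 6 hr at 37 C.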
Tau ThT inhib – tau fibrillization inhibition (ThT binding) | recombinant tau K18 P301L (four-repeat tau fragment), heparin-induced fibrillization, ThT fluorescence | Potency, µM (series often up to 57.4 µM), for inactives: top-dose activity, negative = inhibition, usual class: inhibitors | 270,000 tested, 2.1% active | AID 1460; note: nearly all actives have a fitted effect of over 55% in size
Target sequence (P10636 561-689 P618L limits assumed): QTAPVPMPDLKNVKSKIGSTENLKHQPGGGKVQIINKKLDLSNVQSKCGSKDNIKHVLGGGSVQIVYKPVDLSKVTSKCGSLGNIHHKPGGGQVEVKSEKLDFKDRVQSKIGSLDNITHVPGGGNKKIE
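In this qHTS, human K18 P301L tau is incubated with compound and heparin for 6 hr at 37 C, and Thioflavin T fluorescence then reports fibril load.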
TRb-SRC2 inh – TRbeta-SRC2 interaction inhibition. TRbeta-SRC2 peptide binding, fluorescence polarization; receptor liganded with 1 µM T3. 280,000 tested, 0.065% active. P10828. Potency, µM (doses to about 106 µM), without a hit: at the highest dose activity change, negative = inhibition, actives largely listed as inhibitors;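 note: plate controls were bound peptide for no effect and peptide without receptor for full effect; nearly all actives have a fitted effect of over 50% in size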
Target sequence (P10828 whole entry, looked up): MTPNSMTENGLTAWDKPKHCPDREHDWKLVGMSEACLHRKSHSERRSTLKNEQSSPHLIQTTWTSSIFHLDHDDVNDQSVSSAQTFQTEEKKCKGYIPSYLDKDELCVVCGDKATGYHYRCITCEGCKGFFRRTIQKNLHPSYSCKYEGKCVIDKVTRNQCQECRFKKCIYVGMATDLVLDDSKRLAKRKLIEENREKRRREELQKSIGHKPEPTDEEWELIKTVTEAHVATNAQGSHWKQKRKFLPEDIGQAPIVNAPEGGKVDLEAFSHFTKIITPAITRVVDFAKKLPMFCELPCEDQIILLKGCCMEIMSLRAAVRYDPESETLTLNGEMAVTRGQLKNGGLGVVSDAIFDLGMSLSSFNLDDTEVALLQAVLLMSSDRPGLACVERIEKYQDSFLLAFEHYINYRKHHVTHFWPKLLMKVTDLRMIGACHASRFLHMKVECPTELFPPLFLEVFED
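Binding of a 20-amino-acid Texas Red SRC2 peptide (20 nM) to TRb ligand-binding domain (0.6 uM) with agonist T3 at 1 uM was followed by fluorescence polarization after a 5 hr room-temperature incubation.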
Tau FP inhib – tau fibrillization inhibition (FP). K18 P301L tau heparin fibrillization, Alexa594 FP, 6 h. Potency, µM (series often up to 57.7 µM), for inactives: at the highest dose activity, negative = inhibition, hits mostly inhibitors. 280,000 tested, 0.39% active. P10636; note: nearly all actives have a fitted effect of over 55% in size
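Human K18 P301L fragment (15 uM unlabeled plus 0.24 uM Alexa 594-labeled) in 100 mM sodium acetate pH 7 with compound, aggregation induced by 20 uM heparin for 6 hr at 37 C. ThT (30 uM) added for 1 hr, then Alexa 594 FP read.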
* marks the source's active call; other numbers are inactive results; ? = inconclusive; · = no result shown; [ ] = remark or other dose. Compounds with a hit are over-represented: about 3.1% of the library has one in this group of screens. Unless noted, calls come from the whole dose curve; as a rule, active = well fitted curve in the direction sought with a large enough effect; inconclusive = small, poorly fitted or top-dose-only effect, or another doubt; inactive = no such curve, though single readings can be large; an effect the other way counts as inactive or inconclusive. Unless noted, % is set by controls: 0 for no effect and ±100 for the full control effect; potency is the fitted concentration of half-maximal effect.

SMILES	TR SRC2 fluor cs	Tau fluor counter	Tau ThT inhib	TRb-SRC2 inh	Tau FP inhib
CN=c1scc(-c2ccccc2F)n1/N=C/c1ccc(O)c(O)c1O	-23%	25µM*[quencher]	14µM*	-4%	?
O=C1Nc2ccccc2/C1=N\N=C\C1=C(N2CCOCC2)C(=C\c2ccccc2)/CC1	-1%	?	7.1µM*	7%	?
COc1ccc(COc2cc(-c3cccc(OC)c3)nc3ccc(NC(C)=O)cc23)cc1	3%	-24%[81.3 µM]	-5%[81.4 µM]	5%	?
COc1cc2ncc(-c3ccccc3)nc2cc1OC	-2%	-12%	?	1%	1%
CN(C)/C=N/c1c(C#N)cnn1-c1ccc(F)c(Cl)c1	-1%	·	·	-4%	·
COc1ccc(-c2nc(-c3cccc([N+](=O)[O-])c3O)cc(=O)o2)cc1OC	-2%	-12%	?	-6%	-14%
N#Cc1c(N)oc(-c2ccc3c(c2)OCO3)c1-c1ccc2c(c1)OCO2	-2%	28µM*[quencher]	?	5%	12%
CCc1ccc(NC(=O)CSc2nccn2-c2ccc(F)cc2)cc1	?	-13%	1%	-3%	-2%
Cc1ccc(S(=O)(=O)Nc2ccc(N=Nc3ccc(O)cc3)cc2)cc1	-1%	18µM*[quencher]	14µM*	2%	?
CCOC(=O)c1cc(-c2ccc(OC)cc2)n(CCC(=O)NCc2ccc(OC)cc2)c1C	-3%	-15%	-9%	-2%	15%
CC(=O)c1cc(-c2ccccc2)n(CCC(=O)NCCc2ccccc2)c1C	-1%	-7%	-2%	-3%	-1%
COc1cc(NS(=O)(=O)c2cccc([N+](=O)[O-])c2)c2ncccc2c1	-1%	·	·	-5%	·
COc1ccccc1NC(=O)CSC1=Nc2ccccc2N=C(c2ccc(F)cc2)C1	-6%	-10%	2%	3%	-6%
Nc1ccc(N)c(Cl)c1	-20%	·	·	?	·
CCCCNc1cc(NC2CCCCC2)c2c3c(onc13)-c1ccccc1C2=O	12%	?	?	5%	1%
Cc1cc(C)cc(Nc2cc(C(=O)NCc3ccccc3)c3ccccc3n2)c1	-1%	3.5µM*[quencher]	-13%	6%	?
CCOC(=O)C(C(=O)OCC)c1cc(Br)c2noc3c2c1C(=O)c1ccccc1-3	-9%	2.5µM*[quencher]	1.1µM*	-5%	2.2µM*
Cc1ccc(S(=O)(=O)NC2OC(=O)C(Cl)=C2Cl)cc1 (stereo unspecified)	-4%	-19%	28µM*	-15%	?
O=C1Nc2ccc(F)cc2C12Nc1ccccc1-c1nnc(SCc3ccccc3Cl)nc1O2 (stereo unspecified)	0%	?	28µM*	6%	?
COc1cc(/C=C2/SC(=S)NC2=O)ccc1OS(=O)(=O)c1ccc(C)cc1	-5%	?	16µM*	17%	0%
C=CCN1C=C/C(=C\C=C(C#N)C#N)c2ccccc21	-1%	-1%	?	-7%	6%
O=C1C2C3C=CC(C3)C2C(=O)N1CNc1ccc(O)cc1 (stereo unspecified)	-1%	?	3.2µM*	25µM*	8.9µM*
Cc1nc(N)sc1-c1csc(N(C)c2ccc(O)cc2)n1	-4%	?	16µM*	-14%	?
CC(C)C(=O)c1cn(CC(=O)NCc2ccco2)c2ccccc12	0%	1%	0%	-3%	0%
COc1cc(/C=C2/C(=O)NN(c3ccc(Cl)cc3)C2=O)ccc1OC(=O)c1ccco1	-9%	?	14µM*	-3%	5%
SMILES	TR SRC2 fluor cs	Tau fluor counter	Tau ThT inhib	TRb-SRC2 inh	Tau FP inhib
CCOC(=O)c1cccc(Nc2cc(C)nc(C)n2)c1	3%	-13%	-15%	2%	-2%
CCc1ncnc2cc(OC)c(OC)cc12	-1%	·	·	6%	·
CCN1CCN(Cc2nc3cc(NC(=O)c4cccc([N+](=O)[O-])c4)ccc3n2CC)CC1	2.8µM*[quencher]	-13%	-12%	-26%	2%
COc1ccc(C(=O)Nc2nc3n(n2)C(c2ccc(Cl)cc2)C=C(c2ccccc2)N3)cc1OC (stereo unspecified)	-1%	-23%	?	-1%	5%
O=C(Nc1ccccc1)c1cc(Cl)ccc1O	-3%[201 µM]	·	·	3%[201 µM]	·
CCN(CC)c1ccc(NC(=O)COCc2cc(-c3ccc4c(c3)OCO4)on2)c(C)c1	-13%	?	2.8µM*	1%	10%
CC1=NOC(=O)/C1=C\c1ccc(-c2ccc(Br)cc2)o1	-5%	-30%	28µM*	-3%	2%
CCC1CCCCN1S(=O)(=O)c1cc(C(=O)Nc2ccc(C)c(F)c2)ccc1F (stereo unspecified)	-2%	?	8%	3%	?
Cc1ccc(NS(=O)(=O)c2ccc3[nH]c4c(c3c2)CCCC4)c(C)c1	?	?	4%	5%	14%
COc1ccc(/C=C/C(=O)c2c(OC)cc(O)cc2OC)cc1	1%	·	·	4%	·
O=C(Oc1ccccc1F)c1nc(SCc2ccccc2F)ncc1Cl	0%	-25%	22µM*	-1%	-9%
Cc1c(N2C(=O)c3ccccc3C2=O)c(=O)n(-c2ccccc2)n1C	-1%	7%	13%	-3%	9%
CCCNc1c(F)c(F)c2c(C)c3ccccc3nc2c1F	3%	-23%	14µM*	5%	6%
COc1ccccc1NS(=O)(=O)c1cc([N+](=O)[O-])ccc1N/N=C/c1sc(N2CCOCC2)nc1-c1ccccc1	0%	?	?	14%	17%
N#Cc1cc2c(nc1SCc1nc3ccccc3[nH]1)CCC2	-11%	?	6.3µM*	2%	12%
CN(C)[C@@H]1C(=O)C(C(=O)NCN2CCCC2)=C(O)[C@@]2(O)C(=O)C3=C(O)c4c(O)cccc4[C@@](C)(O)C3CC12 (stereo partly specified)	?	?	14µM*	-18%	?
O=S(=O)(O)c1ccc(N=Nc2ccccc2)cc1	-2%	-11%	-15%	-6%	10%
COc1cc(/C=C2\SC(=S)N(C(Cc3ccccc3)C(=O)O)C2=O)ccc1O (stereo unspecified)	22%	-17%	11µM*	29%	2%
CCOc1ccc(-c2[nH]ncc2Oc2cccc(OC)c2)c(O)c1	-2%	16µM*[quencher]	?	-5%	?
Brc1ccc(-c2csc(Nc3nc(-c4ccc(Br)cc4)cs3)n2)cc1	-1%	8.9µM*[quencher]	?	-7%	2%
CC(=O)Nc1ccc(-c2csc(N/N=C\c3ccncc3)n2)cc1	-5%	?	·	-3%	7%
Cc1ccc(NC(=O)Cn2c(=O)oc3cc(S(=O)(=O)N4CCCCC4)ccc32)c(Cl)c1	1%	-17%	0%	6%	-6%
